Source: PubChem BioAssay
TLR4 MyD88 comp = inhibitors of TLR4-MyD88 association in cells, primary screen, cell-based, HeLa CL3-4, BLA complementation, FRET ratio | 0.18% of 200,000 active | inhibition, % at 8.4 µM | HeLa CL3-4 TLR4/MyD88 BLA complementation | Toll-like receptor 4 (Homo sapiens) + Myeloid differentiation primary response protein …; in the data active means inhibition above about 25%;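 further: 0% = vehicle and 100% = reference inhibitor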
Target sequence (O00206 whole entry, looked up): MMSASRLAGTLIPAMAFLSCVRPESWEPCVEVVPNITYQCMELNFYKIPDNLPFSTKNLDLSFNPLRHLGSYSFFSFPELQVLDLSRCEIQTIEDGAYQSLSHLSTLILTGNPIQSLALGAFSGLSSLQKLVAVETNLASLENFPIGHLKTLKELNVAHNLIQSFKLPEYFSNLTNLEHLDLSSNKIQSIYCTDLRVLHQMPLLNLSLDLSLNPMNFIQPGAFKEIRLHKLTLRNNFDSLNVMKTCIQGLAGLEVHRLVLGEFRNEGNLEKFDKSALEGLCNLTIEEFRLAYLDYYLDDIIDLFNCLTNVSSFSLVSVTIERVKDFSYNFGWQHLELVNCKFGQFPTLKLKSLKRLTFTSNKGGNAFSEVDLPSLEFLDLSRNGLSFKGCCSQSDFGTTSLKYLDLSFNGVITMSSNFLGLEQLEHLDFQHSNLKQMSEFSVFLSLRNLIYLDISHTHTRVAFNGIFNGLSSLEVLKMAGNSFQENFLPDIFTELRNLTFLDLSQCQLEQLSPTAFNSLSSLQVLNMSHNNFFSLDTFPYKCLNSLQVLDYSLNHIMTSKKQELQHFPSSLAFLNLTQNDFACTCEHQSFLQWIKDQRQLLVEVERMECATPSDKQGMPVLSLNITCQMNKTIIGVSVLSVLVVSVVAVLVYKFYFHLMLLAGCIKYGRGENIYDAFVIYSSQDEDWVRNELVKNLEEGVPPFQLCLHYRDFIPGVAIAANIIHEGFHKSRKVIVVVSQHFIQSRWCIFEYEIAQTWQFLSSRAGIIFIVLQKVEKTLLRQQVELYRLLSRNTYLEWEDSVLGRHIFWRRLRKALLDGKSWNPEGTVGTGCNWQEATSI
Target sequence (Q99836 whole entry, looked up): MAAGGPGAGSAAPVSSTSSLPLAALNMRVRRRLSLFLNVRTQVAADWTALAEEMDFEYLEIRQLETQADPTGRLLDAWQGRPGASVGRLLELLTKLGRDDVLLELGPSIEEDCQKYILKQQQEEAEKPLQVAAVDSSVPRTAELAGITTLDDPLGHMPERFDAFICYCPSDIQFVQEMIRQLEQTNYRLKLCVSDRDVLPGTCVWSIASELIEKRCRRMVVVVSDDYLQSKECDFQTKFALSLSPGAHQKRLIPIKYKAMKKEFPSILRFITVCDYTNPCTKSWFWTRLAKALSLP
NOD2 RIPK2 PPI = NOD2-RIPK2 binding disruptors in cells, primary screen, fluorescence, CHO cells, BLA complementation; CCF4 ratio; AID 624267, 2012; 0.38% of 360,000 active; inhibition, % at 4.98 µM; Receptor-interacting serine/threonine-protein kinase 2 (Homo sapiens), O43353; in the data active means inhibition above about 21%;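 further: 0% = vehicle only and 100% = reference blocker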
TLR9-MyD88 inh = inhibitors of TLR9-MyD88 association in cells, primary screen, cell-based, CHO, BLA complementation, fluorescence; inhibition, % at 4.98 µM; Toll-like receptor 9 (Homo sapiens) + Myeloid differentiation primary response protein …; CCF4 FRET ratio; AID 504734, 2011; 0.21% of 340,000 active;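 active means inhibition above the mean over all tested compounds plus 3 SD, cut at about 21% in these data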;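 further: 0% = DMSO only wells and 100% = clavulanate BLA inhibitor control wells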
rCAG RNA binder = binders of r(CAG) RNA repeats, primary screen, biochemical, fluorescence; inhibition, % at 3 µM; 1.3% of 370,000 active; r(CAG) RNA repeat, TO-PRO-1 dye displacement fluorescence;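 active means inhibition above the plate cutoff, the mean of all test compounds on that plate plus 3 SD, cut at about 35% in these data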;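 further: 0% = DMSO alone and 100% = 100 µM mitoxantrone as full dye displacement; higher means more dye released from RNA so lower well fluorescence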
PRMT1 inh = PRMT1 methyltransferase inhibitors, primary screen, biochemical, fluorescence polarization. AID 652257, 2013. 1.3% of 370,000 active. inhibition, % at 2.79 µM. recombinant PRMT1, activity-based probe fluorescence polarization. Protein arginine N-methyltransferase 1 (Homo sapiens), Q99873;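 active means inhibition above about 21% made by adding two undisclosed values, limit read from the data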
ABHD5-PLIN5 inh = ABHD5-PLIN5 interaction inhibitors, primary screen, cell lysate, split luciferase complementation, luminescence. AID 602281, 2012. Perilipin-5 (Homo sapiens) + 1-acylglycerol-3-phosphate O-acyltransferase ABHD5 (Homo …. 0.78% of 360,000 active. inhibition, % at 4 µM. Split G. princeps luciferase complementation, 4 h;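 active means inhibition above the mean inhibition across every tested compound plus 3 SD, cut at about 22% in these data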;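 further: 0% = DMSO only wells and the 100% control is not disclosed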
* = called active by the depositor; . = no result shown. Rows were chosen to be rich in hits. Some 3.3% of all compounds tested hit in one or more screens of this group.

SMILES | TLR4 MyD88 comp | NOD2 RIPK2 PPI | TLR9-MyD88 inh | rCAG RNA binder | PRMT1 inh | ABHD5-PLIN5 inh
O=C(Nc1nc(-c2ccccn2)cs1)c1cc2ccccc2o1 | -2 | 2 | 3 | 10 | -5 | 2
O=C(Cc1c[nH]c2ccccc12)Nc1ccc(Nc2cccnc2)c(Br)c1 | . | . | . | 11 | -3 | .
CCNC(=O)OC[C@H]1O[C@H](C#Cc2ccc(C(C)(C)C)cc2)C=C[C@H]1OC(C)=O | . | . | . | 5 | 11 | .
CCCC(C)NC(=O)c1cc(C(=O)OC)cc([N+](=O)[O-])c1 (configuration not stated) | -7 | -18 | -5 | -4 | 1 | 4
CCCC1CCC2(CC1)CCC2OC(=S)NCc1ccc(Cl)cc1 (configuration not stated) | . | . | . | . | -5 | .
O=C(CN1C(=O)S/C(=C\c2ccccc2Cl)C1=O)NCCCn1ccnc1 | . | -3 | 2 | 0 | 24* | 7
CC(=O)Nc1ccc(SCC(=O)Nc2oc(C)c3c(C)n[nH]c(=O)c23)cc1 | . | -4 | 5 | 0 | 27* | -6
N#C/C(=C\c1ccc(-c2ccccc2[N+](=O)[O-])o1)C(=O)Nc1nc(-c2cccs2)cs1 | 2 | 3 | 9 | 50* | 0 | -9
O=C1N=C(c2ccccc2)S/C1=C\c1cccs1 | 5 | 8 | -10 | 15 | 21* | -14
CCCn1c(=NC(C)=O)c(C#N)cc2c(=O)n3cccc(C)c3nc21 | -23 | . | . | . | . | .
Cc1c(C)[n+](=O)c(C)c(C)n1[O-] | . | 2 | 5 | 1 | 1 | 2
c1ccc(C2OC3c4cccc5cccc(c45)C3N2c2ccccc2)cc1 (configuration not stated) | -5 | 5 | 0 | -33 | 24* | -14
COc1ccccc1/C=C\C=N\n1c(-c2ccc(Cl)cc2Cl)n[nH]c1=S | -4 | 6 | 2 | 23 | 22* | -3
Cc1cc(N2CCNC[C@H]2C)ccc1N1CCN(Cc2ccccc2)[C@H](C)C1 | . | . | . | 6 | -2 | .
CCOC1=C2[C@@H](CN(S(=O)(=O)c3ccc(C)cc3)[C@H]2c2cccc3ccccc23)[C@H]2C(=O)N(C3CCCCC3)C(=O)[C@H]2C1 | . | 0 | . | 10 | -4 | -7
O=c1c2c3c(sc2n(CCN2CCCC2)c(=O)n1Cc1ccco1)CCCCC3 | 5 | -3 | -2 | 7 | 0 | 16
O=C(NCC1CCCO1)c1ccc(COc2ccc(F)cc2)o1 (configuration not stated) | -6 | -2 | 0 | 1 | -5 | 10
COC(=O)c1ccc2nc(-c3cccc(Cl)c3)c(Cc3cccc(Cl)c3)n2c1 | . | 1 | . | 5 | 1 | 0
COC(=O)[C@]12CCCCC=C1N(Cc1ccc(OC)cc1)C(=O)[C@@H]2CC(=O)NCCCN1CCCC1=O | . | . | . | 0 | -4 | .
CC1(C2CC2)NC(=O)N(CC(=O)NCc2ccc(Cl)cc2Cl)C1=O (configuration not stated) | . | -25 | -2 | 2 | 0 | 8
Cc1ccc(Oc2ccc3c(c2)C(=O)N(c2ccc(S(=O)(=O)Nc4nccs4)cc2)C3=O)cc1 | -3 | -7 | -4 | 61* | 1 | -2
Cc1ccc(C(C)(C)C)cc1S(=O)(=O)Nc1nc2ccccc2nc1Cl | . | -12 | 3 | 63* | 4 | 3
Cc1ccc(S(=O)(=O)Nc2cc(C(C(=O)OC(C)C)C(=O)C(F)(F)F)c(O)c3ccccc23)c(C)c1 (configuration not stated) | 6 | -35 | -6 | 22 | 25* | 16
N[C@@H](C(=O)N[C@@H]1C(=O)N2C(C(=O)O)=C(Cl)CS[C@H]12)c1ccccc1 | 1 | -3 | 0 | 22 | 46* | -21
CC(C)C(Nc1ncnc2c1oc1ccccc12)C(=O)O (configuration not stated) | -5 | -13 | -4 | 2 | 8 | 2
SMILES | TLR4 MyD88 comp | NOD2 RIPK2 PPI | TLR9-MyD88 inh | rCAG RNA binder | PRMT1 inh | ABHD5-PLIN5 inh
CN(C)C(CNC(=O)c1cccc(C(F)(F)F)c1)c1ccco1 (configuration not stated) | . | 1 | -1 | 3 | -2 | 8
COC(=O)C1=C(C)Nc2[nH]c(=S)[nH]c(=O)c2C1c1ccc(O)cc1 (configuration not stated) | . | -2 | 6 | 13 | 25* | 4
CN(Cc1ccccc1)C(=O)NC1CCCCC1 | -9 | -3 | 6 | 1 | 0 | -4
NC(=S)N/N=C/c1ccc(-c2ccc([N+](=O)[O-])cc2)o1 | 13 | 5 | 8 | 19 | 21* | -19
CN(CCOC(=O)CCCc1ccccc1)C1CN(Cc2cn(Cc3ccccc3F)nn2)S(=O)(=O)C1 (configuration not stated) | . | . | . | 2 | 1 | .
CSc1sc2ccccc2[n+]1CCCS(=O)(=O)[O-] | -10 | -5 | 3 | 3 | 23* | -8
CCO[C@H]1OC(C(=O)NC2CC2)=C[C@@H](c2csc3ccccc23)[C@@H]1CCCO | -7 | -1 | 3 | 1 | -1 | -2
COc1cc(C2C(C#N)=C(N)OC3=C2C(=O)CCC3)c([N+](=O)[O-])cc1OC (configuration not stated) | 3 | 1 | 0 | 23 | 21* | 0
CCOC(=O)c1cnc2c(C(=O)OC)cccc2c1NCc1ccco1 | -21 | 2 | 10 | 2 | 22* | 2
Cc1nc2sc(C(c3ccco3)N3CCC(C)CC3)c(O)n2n1 (configuration not stated) | -8 | -2 | 1 | 8 | 22* | 5
O=C(NCCN1CCC(n2c(=O)[nH]c3ccccc32)CC1)c1ccc(F)cc1Cl | . | 10 | . | -2 | 1 | 4
CC(C)c1ccc(S(=O)(=O)/N=C2/C=CC(=O)c3ccccc32)cc1 | 5 | . | . | . | . | .
O=C(CSc1nnc2ccc(-c3ccccn3)nn12)Nc1ccccc1F | . | 5 | -1 | 1 | -3 | 0
COc1cc(/C=C(\C#N)C(=O)NC(C)C)ccc1OCc1ccc(C(=O)O)cc1 | . | -1 | -3 | 11 | 1 | 0
CC1(C)Cc2c(c(-c3ccco3)[nH]c(=O)c2C#N)CS1 | 0 | 0 | -7 | 20 | 74* | 8
CCOC(=O)c1c(C)[nH]c(=S)c(C#N)c1-c1ccc(OC)cc1 | 8 | -14 | 1 | 6 | 13 | -10
COc1ccc(CNC(=O)Nc2nc(C(N)c3ccccc3)cs2)cc1 (configuration not stated) | . | -3 | . | 14 | 0 | -7
Cc1ccc(Cl)cc1NC(=O)CSc1sc2c(O)cc(=O)[nH]c2c1C#N | . | -3 | -3 | 35* | 15 | -3
O=C(COC(=O)COc1ccc2ccccc2c1)NCC(F)(F)F | 6 | -11 | -4 | -2 | 0 | -9
COCCCNCCCOc1ccc(Cl)cc1Br | -2 | -7 | -3 | 0 | -1 | 10
COc1ccc(C(=O)NCc2nnc(SCC(=O)Nc3nc4ccccc4s3)o2)cc1 | 1 | 1 | -1 | 8 | 23* | -6
O=c1[nH]c2ccccc2c2oc(CCl)nc12 | . | -4 | 2 | -1 | 21* | -17
